Laboratory results from PubChem BioAssay AID686978 (National Center for Advancing Translational Sciences (NCATS), 2013).
“And” between values parts separate entries of the source, which are not always exact repeats. Identical values can stand only once. Among all 420,000 compounds or so, about 64,000 (15%) were called active. About 27% were inconclusive and are not listed. Only a sample is shown. Values without a mark were called inactive. Calls come from the whole dose curve; as a rule, active = well fitted inhibition curve with a large enough effect; inconclusive = small, poorly fitted or top-dose-only effect; inactive = flat fitted curve, though single readings scatter.

Assay: qHTS for Inhibitors of human tyrosyl-DNA phosphodiesterase 1 (TDP1): qHTS in cells in absence of CPT; note: nearly all actives have a fitted effect of over 55% in size
Details: DT40 Tdp1-/- hTDP1 cells, no CPT, ATP luminescence, 48 h; activity change, negative = growth inhibition: at 46.2 µM (top of the series)
Procedure, shortened: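 Readout: luminescence from CellTiter-Glo after 30 min in the dark at RT. Cells: DT40 Tdp1-/- with stable hTDP1, 400/well. Exposure: compounds alone, ≥48 hr, 37 °C.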
% is set by controls: 0 for no effect and ±100 for the full control effect; potency is the fitted concentration of half-maximal effect.

Row | Compound | activity change, negative = growth inhibition [%] | Potency
1 | O=C(NCc1ccc2c(c1)OCO2)c1ccc2c(c1)C(=O)N(CC1CCCO1)C2=O (stereo unspecified) | -27.4 | –
2 | COc1ccc(N(CC(=O)N2CCOCC2)S(=O)(=O)c2ccccc2)cc1Cl | -12.2 | –
3 | Cc1ccc(O)c(NC(=O)c2cc(-c3ccco3)on2)c1 | -20.7 | –
4 | O=C(N[C@H]1C/C=C\C(c2ccc(F)cc2)N(Cc2ccccc2)C(=O)C1)OCC1c2ccccc2-c2ccccc21 (stereo partly specified) | – | 20.6 µM (active)
5 | CCCCCN(C(=O)NC(=O)Nc1ccccc1OC)S(C)(=O)=O | -17.8 | –
6 | CC(NC(=O)CN(C)S(=O)(=O)c1ccc(F)cc1)C1CC2CCC1C2 (stereo unspecified) | 4.07 | –
7 | Cc1cc(C)c(NC(=S)N2CCCC2C(=O)O)c(C)c1 (stereo unspecified) | -5.64 | –
8 | CC(NC(=O)c1ccccc1C(=O)O)c1ccc(-n2ccnc2)cc1 (stereo unspecified) | 4.82 | –
9 | Cn1cccc1C(=O)N1CCC[C@@]2(CCN(Cc3nccs3)C2)C1 | – | inactive
10 | CC(/C=C/c1ccco1)=N/NC(=O)C1COc2ccccc2O1 (stereo unspecified) | – | 16.4 µM (active)
11 | CN1/C(=C\C(=O)c2cccnc2Cl)C(C)(C)c2ccccc21 | – | 16.4 µM (active)
12 | Cc1ccc(Cn2cc(CN3CC(N4CCN(C)CC4)CS3(=O)=O)nn2)cc1 (stereo unspecified) | – | inactive
13 | COc1ccc(NC(=O)c2cccc(Cl)c2)c[n+]1[O-] | -0.558 | –
14 | Cc1cc(-c2n[nH]c(=S)n2/N=C/c2ccco2)n[nH]1 | 13.9 | –
15 | CCOCCCNCc1cc(Br)ccc1OCC | -20.4 | –
16 | CC(=O)N1CC2(C)CN(C(C)=O)CC(C)(C1)C2=O | 24.2 | –
17 | O=C(COC(=O)c1ccccc1)Nc1cccc(S(=O)(=O)N2CCOCC2)c1 | -17.9 | –
18 | COCCn1c(=O)c(-c2cccs2)nc2cnc(N3CCN(C)CC3)nc21 | -22.9 | –
19 | CN1CCNC(=O)C1CC(=O)NCCC1=CCCCC1 (stereo unspecified) | 2.56 | –
20 | Cc1cccc(C)c1N1CCN(S(=O)(=O)N2CCOCC2)CC1 | -27.9 | –
21 | CSc1nsc(SC)c1NC(=O)OC1CCCCC1 | -24.9 | –
22 | CC12CCC(C(=O)N(NC(=O)c3ccccc3O)C1=O)C2(C)C (stereo unspecified) | – | 18.4 µM (active)

Row | Compound | activity change, negative = growth inhibition [%] | Potency
23 | Cc1ccc2c(c1)C(O)(CC(=O)c1cccnc1)C(=O)N2 (stereo unspecified) | -23.7 | –
24 | CCCCn1c(SCC(=O)NCC2CCCO2)nc2ccc(N3CCOCC3)cc2c1=O (stereo unspecified) | -12.7 | –
25 | N#Cc1c2c(c(-c3ccccc3)[nH]c1=O)CCCC2 | -23.7 | –
26 | COc1cccc(OC)c1C(=O)Nc1ccc(N2CCCCC2)cc1 | -2.14 | –
27 | S=C(Nc1cccnc1)Nc1ccccn1 | -7.96 | –
28 | COc1ccc(CCNC(=O)Cn2c(=O)n(CC3CCCO3)c(=O)c3ccccc32)cc1OC (stereo unspecified) | -21.2 | –
29 | CN1CCN(c2ccc(NC(=O)c3ccc4c(c3)OCCO4)cc2Cl)CC1 | -17.4 | –
30 | O=C1OC(C(O)CO)C(O)=C1O (stereo unspecified) | -6.15 | –
31 | OCC[C@H]1C[C@H](O)[C@@H](O)[C@]2(CCCCO2)O1 | -6.13 | –
32 | Cc1ccccc1NC(=O)c1cc2c([nH]c1=O)CC(C)(C)CC2=O | 1.54 | –
33 | COCc1cc(=O)n2[nH]c(C)c(-c3ccccc3)c2n1 | -22 | –
34 | Cc1ccccc1-c1nnn(CC(=O)c2ccc(S(=O)(=O)N3CCCC3)cc2)n1 | -26.4 | –
35 | CCN(CC(=O)NC(C)C)C(=O)c1cc(S(=O)(=O)N2CCCCC2)ccc1N1CCCCC1 | -13.3 | –
36 | Cc1cc2c3ccccc3[nH]c(=O)n2n1 | -23.3 | –
37 | Cc1ccc(C(=O)NCC(=O)OCc2nnc(-c3ccccc3)o2)cc1 | 10.3 | –
38 | CC(NC(=O)Nc1ccccc1)C(c1cccs1)N1CCN(c2ccccc2)CC1 (stereo unspecified) | – | 23.1 µM (active)
39 | COc1nc(N(C)C)nc(N2CC(=O)N(CCNS(=O)(=O)c3ccc(C)cc3)C2=N)n1 | -15.3 | –
40 | O=C(NCCCNC(=O)NC1CCCCC1)NC1CCCCC1 | -15.5 | –
41 | O=C(O)CCC(=O)Nc1ccc(N2CCOCC2)cc1 | -10.6 | –
42 | O=C(CSc1ccc(Cl)cc1)NC1CC1 | -18.7 | –
43 | Cc1ccc(-n2c(=O)cc(N3CCN(Cc4ccccc4)CC3)[nH]c2=O)cc1 | – | inactive
44 | Cc1nc2sc(C(=O)c3ccccc3)c(N)c2c2c1CCCC2 | – | 20.6 µM (active)

Row | Compound | activity change, negative = growth inhibition [%] | Potency
45 | COc1cc(NC(=O)c2nn(-c3ccc(C)cc3)c(=O)c3c2c2ccccc2n3C)cc(OC)c1OC | -7.67 | –
46 | CC1CCc2sc(C(=O)N/N=C/C3CCCCC3)cc2C1 (stereo unspecified) | -4.82 | –
47 | CN1CCN(c2ccc(S(=O)(=O)N3CCOCC3)cc2NC(=O)CCc2ccccc2)CC1 | 10.5 | –
48 | O=C(NCc1ccco1)C(c1ccncc1)N(C(=O)Cn1nnc2ccccc21)c1ccccc1 (stereo unspecified) | -4.11 | –
49 | Nc1nnnn1CC(=O)N/N=C/c1ccc(-c2cccc(Cl)c2)o1 | -20.2 | –
50 | Cc1ccccc1NC(=O)CN1C(=O)N/C(=C\c2cccn2-c2cccc(C(=O)O)c2)C1=O | -5.12 | –
51 | Cc1ccc(-n2cnc3ncnc(-c4ccccc4)c32)cc1 | -16.9 | –
52 | Cc1ccc(S(=O)(=O)N2CCN(C(=O)c3ccc(-n4cncn4)c([N+](=O)[O-])c3)CC2)cc1 | -29.7 | –
53 | O=C(c1cccc(C(=O)N2CCc3ccccc32)n1)N1CCc2ccccc21 | -27 | –
54 | c1ccc(CCc2ccccn2)cc1 | -2.35 | –
55 | CCN(CC)S(=O)(=O)c1ccc(Cl)c(C(=O)NC(C)C(c2cccs2)N2CCCC2)c1 (stereo unspecified) | – | 14.6 µM (active)
56 | COc1cc(CN2CCC(n3nccc3NC(=O)CCCc3ccccc3)CC2)ccc1O | 1.27 | –
57 | Cc1ccc(C)c(NC(=O)CSc2nnc(Cc3cccn3C)n2-c2ccc(F)cc2)c1 | -11.3 | –
58 | CCCC(=O)Nc1nc2ccc(NC(=O)c3cccnc3)cc2s1 | – | 9.2 µM (active)
59 | COc1ccc(CCNC(=O)C(=O)NCC2CCNCC2)cc1OC | -6.66 | –
60 | Nc1nc(Br)c2ccccc2c1-c1ccc(F)cc1 | -14.7 | –
61 | CC(=O)N1CCN(S(=O)(=O)c2ccc(C)c([N+](=O)[O-])c2)C1C(C)C (stereo unspecified) | -4.36 | –
62 | CCOc1ccc(NC(=O)CC(Cc2ccc(Cl)cc2)C(=O)O)cc1 (stereo unspecified) | -15.9 | –
63 | S=C(Nc1ccc(Br)cc1Cl)N1CCC2(CC1)OCCO2 | -14.2 | –
64 | COC(=O)c1cc(NC(=O)c2nn(C)c(=O)c3ccccc23)cc(C(=O)OC)c1 | – | 6.51 µM (active)
65 | O=S(=O)(Nc1ccccc1)c1ccc(NS(=O)(=O)c2cccs2)cc1 | -2.38 | –
66 | CC(=O)c1ccc(NC(=O)C2CC(=O)Nc3nc4ccccc4n32)cc1 (stereo unspecified) | -8.52 | –

Row | Compound | activity change, negative = growth inhibition [%] | Potency
67 | O=C(CSc1nc(=O)[nH]c2c1CCCC2)Nc1cc(C(F)(F)F)ccc1Cl | – | 16.4 µM (active)
68 | COc1ccc(-c2cn(-c3ccc(C)cc3)c(=O)n2CC(=O)Nc2ccc(OC)c(OC)c2)cc1 | -11.3 | –
69 | COC(=O)c1sc(NC(=O)COC(=O)C2CCC2)c(C(=O)OC)c1C | -5.44 | –
70 | CCCC(=O)n1nc(-c2ccccc2)nc1N | -4.29 | –
71 | CCOC(=O)c1c(-c2ccc(C)cc2)csc1/N=C(\C)C1=C(O)c2ccccc2C1=O | – | 18.4 µM (active)
72 | COc1ccc(S(=O)(=O)N2CCOCC2)c(C)c1C | 0.714 | –
73 | Cc1ccc(CNC(=O)c2ccccc2CCc2ccccc2)cc1 | -10.1 | –
74 | O=C(Cn1c(=O)n(Cc2ccco2)c(=O)c2ccccc21)NCC1CCCO1 (stereo unspecified) | -7.48 | –
75 | Cc1oc2ncnc(N3CCCCC3)c2c1C(=O)N1CCN(c2cccc(Cl)c2)CC1 | – | 16.4 µM (active)
76 | Cc1ccc(C(=O)Nc2nnc(-c3ccncc3)s2)o1 | -6.33 | –
77 | Cc1cc(/C=N/NC(N)=O)c(C)n1C1CCCCC1 | 2.04 | –
78 | COc1ccc2c(CC(=O)OCC(=O)Nc3ccccc3[N+](=O)[O-])coc2c1 | -18 | –
79 | CCN(c1ncnc2c1cnn2-c1ccc(C)cc1)C1CCCCC1 | 7.61 | –
80 | CCOC(=O)c1cccc(NC(=O)CCc2c(C)nc3ncnn3c2C)c1 | 2.02 | –
81 | O=S(=O)(Nc1cc(Cl)ccc1N1CCOCC1)c1ccccc1Cl | -1.88 | –
82 | COc1ccc(S(=O)(=O)N2CCCCCC2)cc1NC(=O)Cc1ccc(OC)c(OC)c1 | -7.55 | –
83 | O=C(Cc1ccc(-n2c(=O)c3sccc3n(Cc3ccc(F)cc3)c2=O)cc1)NCc1ccco1 | – | 18.4 µM (active)
84 | COc1ccc(CN2CCC(n3nccc3NC(=O)CCCc3ccccc3)CC2)cc1C | – | 29.1 µM (active)
85 | CCOc1cc(S(=O)(=O)NC2CC(C)(C)NC(C)(C)C2)ccc1F | -14.5 | –
86 | CCOC(=O)c1cc2c(n(-c3ccc(C)cc3)c1=O)CCCC2=O | -13.6 | –
87 | CC(=O)Nc1cccc(-c2ccnc3c2CC(C)(C(=O)NCc2ccccc2)O3)c1 (stereo unspecified) | – | 0.92 µM (active)
88 | COc1ccc(/C=C/c2ccnc3ccccc23)cc1OC | – | 12.6 µM (active)

Row | Compound | activity change, negative = growth inhibition [%] | Potency
89 | O=C(CSc1ccsc1[N+](=O)[O-])N1CCCCC1 | -9.26 | –
90 | Cc1cccc(NC(=O)Nc2cccc(Oc3c(F)c(F)c(F)c(F)c3F)c2)c1 | – | 18.4 µM (active)
91 | O=C(Nc1ccc(NC(=O)c2cccs2)cc1)c1ccc2ccccc2c1 | 1.73 | –
92 | CCN(CC)S(=O)(=O)c1ccc(N2CC(C(=O)NCc3cccnc3)CC2=O)cc1 (stereo unspecified) | -13.1 | –
93 | O=C(c1cc(-c2cccs2)on1)N1CCCCC1 | -7.2 | –
94 | Cc1nc(N)sc1N=Nc1c(C)n(C)n(-c2ccccc2)c1=O | -17.5 | –
95 | O=c1ccc2c(-c3ccccc3S(=O)(=O)O)c3ccc(O)c(O)c3oc-2c1O | – | 11.6 µM (active)
96 | CC(C)OCCCNC(=O)c1cc(Sc2ccc(F)cc2)nc2ccccc12 | -86.9 | –
97 | c1coc(CNc2ncnc3ccccc23)c1 | – | 12.6 µM (active) and 5.17 µM (active)
98 | Cc1cccc(N2CCN(C(=O)CCS(=O)(=O)c3ccc4c(c3)NC(=O)C(C)S4)CC2)c1C (stereo unspecified) | – | 25.9 µM (active)
99 | Cc1cc(N/C=C\C(=O)c2ccc(Cl)c(Cl)c2)no1 | -14.7 | –
100 | O=C(Nn1cnc2ccccc2c1=O)c1ccccc1 | 0.973 | –
101 | O=C(Nc1cccc(NC(=O)c2cccc(F)c2)c1)c1ccccc1 | -9.75 | –
102 | COc1cc(C(c2c(NC(=O)c3ccco3)sc(C)c2C)N2CCOCC2)cc(OC)c1OC (stereo unspecified) | – | 29.1 µM (active)
103 | COC(=O)c1ccccc1NC(=O)CN(Cc1ccc(Cl)cc1)S(C)(=O)=O | -8.64 | –
104 | Cc1cccn2c(CNCC(C)Oc3cccnc3)c(C(=O)N3CCOCC3)nc12 (stereo unspecified) | 30 | –
105 | CN(C)S(=O)(=O)c1cc(NC(=O)CN2C(=O)NC3(CCCc4ccccc43)C2=O)ccc1Cl (stereo unspecified) | – | 14.6 µM (active)
106 | COC(=O)c1ccc(NC(=O)c2cc(Cl)ccc2OC)cc1 | 16.5 | –
